Test results published in the supplement of paper PMC10849652.
Targets with a hit are over-represented here; the source holds about 8,800 in all. About 0.5% of all pairs of compound and target were hits.

What was measured:
Assay in all cases: log2 fold change, soluble protein after heating vs DMSO (PISA); higher = thermal stabilisation; K562 lysate, 10 uM; active = over 0.2 and 3.5 SD of the protein, either way, in both replicates (recomputed)
[1] = compound: Cc1cn(-c2cc(NC(=O)c3ccc(C)c(Nc4nccc(-c5cccnc5)n4)c3)cc(C(F)(F)F)c2)cn1 [nilotinib]
Outline: (§1)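 The values are log-two fold changes in thermal stability compared with solvent controls and come from duplicates. They were obtained by TMTpro 16plex LC-MS/MS, with channel sums equalised, on the supernatant after 21,000xg for 90 min. That supernatant came from crude K562 extract at 1 mg/mL protein treated with 10 μM compound for 30 min, heated for 3 min across 48°C-58°C, pooled and brought to 0.5% NP-40 at 4°C.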

[2] = compound: Cc1nc(Nc2n[nH]c3c2CN(C(=O)N[C@H](CN(C)C)c2ccccc2)C3(C)C)c2sccc2n1
Outline: as §1

[3] = compound: Cc1ncc(-c2ccnc(Nc3ccc(S(C)(=O)=O)cc3)n2)n1C(C)C
Outline: as §1

[4] = compound: Cn1cc(CNCC2CCN(c3ncc(C(=O)NO)cn3)CC2)c2ccccc21 [quisinostat]
Outline: as §1

[5] = compound: Cn1cncc1[C@@](N)(c1ccc(Cl)cc1)c1ccc2c(c1)c(-c1cccc(Cl)c1)cc(=O)n2C [tipifarnib]
Outline: as §1

[6] = compound: NC(=O)Nc1cc(-c2cccc(F)c2)sc1C(=O)N[C@H]1CCCNC1
Outline: as §1

[7] = compound: NC(=O)c1cnc(N[C@@H]2CCCC[C@@H]2N)nc1Nc1cccc(-n2nccn2)c1
Outline: as §1

[8] = compound: NCC(=O)Nc1ccc(-n2nc(C(F)(F)F)cc2-c2ccc3c(ccc4ccccc43)c2)cc1
Outline: as §1

[9] = compound: O=C1NC(=O)C(c2cnc3ccccn23)=C1c1cn2c3c(cc(F)cc13)CN(C(=O)N1CCCCC1)CC2
Outline: as §1

[10] = compound: c1cn2cc(-c3ccc4cn[nH]c4c3)nc(Nc3ccc(N4CCOCC4)cc3)c2n1 [entospletinib]
Outline: as §1

[11] = compound: NC1(c2ccc(-c3nc4ccn5c(=O)[nH]nc5c4cc3-c3ccccc3)cc2)CCC1
Outline: as §1

[12] = compound: O=C(CCCCCCC(=O)Nc1ccccc1)NO [vorinostat]
Outline: as §1

[13] = compound: O=C(O)c1ccc2c(c1)nc(Nc1cccc(Cl)c1)c1ccncc12 [silmitasertib]
Outline: as §1

[14] = compound: Cc1nc(Nc2ncc(C(=O)Nc3c(C)cccc3Cl)s2)cc(N2CCN(CCO)CC2)n1 [dasatinib]
Outline: as §1

[15] = compound: Cn1cc(-c2ccc3c(c2)CCN3C(=O)Cc2cccc(C(F)(F)F)c2)c2c(N)ncnc21
Outline: as §1

Measured: log2 fold change

CLASP2 (UniProt O75122)
inactive: [1] 0.013 | [2] -0.14 | [3] -0.061 | [4] -0.135 | [5] -0.242 | [6] -0.058 | [7] 0.205 | [8] 0.052 | [9] 0.194 | [10] -0.073

CRLS1 (UniProt Q9UJA2)
active: [12] -0.572
inactive: [1] 0.1 | [2] -0.096 | [3] -0.143 | [4] -0.122 | [5] -0.01 | [6] 0.066 | [7] -0.018 | [11] -0.067 | [13] 0.172 | [9] 0.036

CLASP1 isoform 4 (UniProt Q7Z460)
inactive: [1] -0.113 | [2] 0.126 | [3] 0.09 | [5] -0.301 | [11] 0.111 | [8] -0.214 | [12] 0.167 | [13] 0.06

CUX1 isoform 2 (UniProt Q13948)
inactive: [14] 0.001 | [15] 0.101 | [4] 0.072 | [6] -0.026 | [7] -0.073 | [11] 0.012 | [8] -0.102 | [12] 0.101 | [13] 0.086 | [9] 0.676 | [10] -0.077

DNAH5 (UniProt Q8TE73)
inactive: [1] -0.029 | [2] -0.036 | [14] -0.072 | [3] -0.013 | [15] -0.156 | [5] -0.128 | [7] -0.073 | [11] -0.049 | [8] 0.008 | [12] 0.113 | [13] -0.179

COPS9 (UniProt Q8WXC6)
inactive: [7] -0.074 | [11] 0.214 | [12] 0.341 | [13] -0.139

DIAPH1 (UniProt H9KV28)
inactive: [1] -0.027 | [2] -0.122 | [3] 0.053 | [4] -0.093 | [5] -0.051 | [6] -0.001 | [7] 0.05 | [11] 0.111 | [8] -0.002 | [12] 0.087 | [13] 0.084 | [9] -0.083 | [10] -0.113

CXCL14 (UniProt O95715)
inactive: [8] 0.24 | [10] 0.033

CYP4V2 (UniProt Q6ZWL3)
inactive: [14] -0.041 | [15] 0.049 | [4] 0.103 | [6] -0.026 | [7] -0.101 | [11] -0.033 | [12] 0.055 | [13] -0.038 | [9] 0.034

CNK3/IPCEF1 isoform 2 (UniProt G9CGD6)
Chain of UniProt G9CGD6 (G9CGD6 whole entry, looked up): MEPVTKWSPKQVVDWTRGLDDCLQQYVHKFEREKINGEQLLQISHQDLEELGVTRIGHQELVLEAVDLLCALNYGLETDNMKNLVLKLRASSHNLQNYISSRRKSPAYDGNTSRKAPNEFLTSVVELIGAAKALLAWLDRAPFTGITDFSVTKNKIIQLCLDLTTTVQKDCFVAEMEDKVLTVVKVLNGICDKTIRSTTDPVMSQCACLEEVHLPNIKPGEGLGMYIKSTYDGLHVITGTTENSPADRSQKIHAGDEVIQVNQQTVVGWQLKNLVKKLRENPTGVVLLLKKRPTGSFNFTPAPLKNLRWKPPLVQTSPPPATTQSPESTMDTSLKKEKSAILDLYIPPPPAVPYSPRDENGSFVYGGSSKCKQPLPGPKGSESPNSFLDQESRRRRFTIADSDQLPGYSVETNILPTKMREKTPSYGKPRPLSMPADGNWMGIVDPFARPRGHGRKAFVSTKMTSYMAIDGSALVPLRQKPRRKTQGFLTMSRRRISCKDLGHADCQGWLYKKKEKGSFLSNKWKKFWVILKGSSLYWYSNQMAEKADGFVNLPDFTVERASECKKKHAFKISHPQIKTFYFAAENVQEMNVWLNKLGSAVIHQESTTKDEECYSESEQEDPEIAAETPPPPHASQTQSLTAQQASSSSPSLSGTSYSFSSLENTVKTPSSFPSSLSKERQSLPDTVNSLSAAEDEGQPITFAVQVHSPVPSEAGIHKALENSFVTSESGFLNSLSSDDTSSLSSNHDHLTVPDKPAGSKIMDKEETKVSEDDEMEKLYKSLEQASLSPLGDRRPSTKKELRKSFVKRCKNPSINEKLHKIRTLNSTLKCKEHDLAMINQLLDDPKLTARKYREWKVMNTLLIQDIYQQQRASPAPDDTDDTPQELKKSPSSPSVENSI
inactive: [14] -0.131 | [15] 0.002 | [11] 0.168 | [8] -0.02 | [12] -0.279 | [13] 0.06 | [10] 0.008

CNOT2 (UniProt F8VRS8)
inactive: [11] -0.122 | [12] -0.056 | [13] 0.152

CLIP1, A0A3B3ITA2
inactive: [4] -0.169 | [6] 0.017 | [8] 0.136 | [9] 0.068

DPY19L3 (UniProt Q6ZPD9)
active: [11] -0.683
inactive: [4] -0.103 | [6] 0.034 | [7] 0.045 | [8] -0.085 | [12] 0.219 | [13] 0.108 | [9] 0.035 | [10] -0.024

CPLX1 (UniProt O14810)
active: [14] 1.05
inactive: [15] -0.134 | [7] 0.178 | [8] 0 | [10] 0.119

DDX4 (UniProt Q9NQI0)
inactive: [1] -0.108 | [2] 0.043 | [14] 0.014 | [3] -0.085 | [15] 0.076 | [5] 0.028 | [7] 0.062 | [11] 0.059 | [8] 0.019 | [12] -0.213 | [13] 0.101 | [10] 0.011

CNNM2 (UniProt Q9H8M5)
inactive: [14] -0.021 | [15] -0.044 | [4] 0.217 | [6] -0.077 | [7] -0.001 | [11] -0.006 | [8] 0.001 | [12] 0.068 | [13] 0.065 | [9] 0.051 | [10] -0.073

DHX32 (UniProt Q7L7V1)
inactive: [1] -0.025 | [2] -0.027 | [3] -0.044 | [4] -0.015 | [5] -0.061 | [6] 0.142 | [11] 0.108 | [8] -0.044 | [12] -0.351 | [13] 0.028 | [9] 0.097 | [10] -0.002

CSDE1 isoform 3 (UniProt O75534)
inactive: [1] 0.064 | [2] -0.135 | [3] 0.016 | [4] 0.022 | [5] -0.02 | [6] -0.085 | [7] -0.021 | [9] -0.1

CYP2S1 isoform 2 (UniProt Q96SQ9)
inactive: [14] 0.116 | [15] 0.093 | [4] 0.014 | [6] -0.135 | [7] 0.054 | [11] -0.056 | [8] 0.014 | [12] 0.067 | [13] -0.027 | [9] -0.025 | [10] 0.055

DESI2 (UniProt Q9BSY9)
inactive: [8] 0.155 | [10] 0.116

DLGAP5 isoform 3 (UniProt Q15398)
inactive: [14] 0.017 | [15] 0.18

CNOT4 isoform 9 (UniProt O95628)
Chain of UniProt O95628 (O95628 whole entry, looked up): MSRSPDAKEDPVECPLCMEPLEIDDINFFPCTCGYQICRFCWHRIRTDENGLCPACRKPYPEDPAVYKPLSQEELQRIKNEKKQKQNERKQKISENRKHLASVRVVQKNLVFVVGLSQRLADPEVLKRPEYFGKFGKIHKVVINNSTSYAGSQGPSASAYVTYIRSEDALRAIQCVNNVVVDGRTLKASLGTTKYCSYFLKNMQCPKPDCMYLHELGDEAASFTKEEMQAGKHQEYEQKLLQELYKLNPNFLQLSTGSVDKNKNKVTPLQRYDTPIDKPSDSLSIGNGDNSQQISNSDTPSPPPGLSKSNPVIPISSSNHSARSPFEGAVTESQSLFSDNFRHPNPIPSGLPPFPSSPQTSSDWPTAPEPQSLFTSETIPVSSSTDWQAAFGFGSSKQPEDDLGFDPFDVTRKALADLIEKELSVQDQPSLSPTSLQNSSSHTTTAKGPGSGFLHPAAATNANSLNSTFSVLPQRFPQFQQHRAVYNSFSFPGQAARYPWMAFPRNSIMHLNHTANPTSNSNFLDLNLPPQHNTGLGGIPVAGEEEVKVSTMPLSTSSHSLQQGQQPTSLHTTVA
inactive: [14] -0.062 | [15] -0.052 | [4] 0.17 | [6] -0.058 | [7] 0.081 | [11] -0.024 | [8] 0.036 | [12] 0.098 | [13] 0.044 | [9] -0.031 | [10] 0.009

CSNK1A1 isoform 3 (UniProt P48729)
inactive: [14] 0.048 | [15] -0.183

CSNK1G3 isoform 4 (UniProt Q9Y6M4)
inactive: [7] 0.083

COL6A3 (UniProt P12111)
inactive: [1] 0.05 | [2] 0.151 | [14] 0.032 | [3] 0.02 | [15] -0.055 | [4] 0.123 | [5] -0.009 | [6] 0 | [11] -0.155 | [12] 0.273 | [13] 0.002 | [9] -0.093

CSNK2A1, A0A2R8Y4D6
inactive: [7] 0.085

CSAD isoform 3 (UniProt Q9Y600)
inactive: [4] -0.035 | [6] -0.001 | [11] -0.153 | [12] 0.031 | [13] 0.075 | [9] 0.039

CSRP2 (UniProt Q16527)
inactive: [4] -0.012 | [6] 0.068 | [9] 0.016 | [10] -0.132

DAZAP1 (UniProt K7EQ02)
inactive: [1] -0.221 | [2] 0.096 | [3] 0.119 | [5] -0.039

COL12A1 (UniProt Q99715)
Chain of UniProt Q99715 (Q99715 whole entry, looked up): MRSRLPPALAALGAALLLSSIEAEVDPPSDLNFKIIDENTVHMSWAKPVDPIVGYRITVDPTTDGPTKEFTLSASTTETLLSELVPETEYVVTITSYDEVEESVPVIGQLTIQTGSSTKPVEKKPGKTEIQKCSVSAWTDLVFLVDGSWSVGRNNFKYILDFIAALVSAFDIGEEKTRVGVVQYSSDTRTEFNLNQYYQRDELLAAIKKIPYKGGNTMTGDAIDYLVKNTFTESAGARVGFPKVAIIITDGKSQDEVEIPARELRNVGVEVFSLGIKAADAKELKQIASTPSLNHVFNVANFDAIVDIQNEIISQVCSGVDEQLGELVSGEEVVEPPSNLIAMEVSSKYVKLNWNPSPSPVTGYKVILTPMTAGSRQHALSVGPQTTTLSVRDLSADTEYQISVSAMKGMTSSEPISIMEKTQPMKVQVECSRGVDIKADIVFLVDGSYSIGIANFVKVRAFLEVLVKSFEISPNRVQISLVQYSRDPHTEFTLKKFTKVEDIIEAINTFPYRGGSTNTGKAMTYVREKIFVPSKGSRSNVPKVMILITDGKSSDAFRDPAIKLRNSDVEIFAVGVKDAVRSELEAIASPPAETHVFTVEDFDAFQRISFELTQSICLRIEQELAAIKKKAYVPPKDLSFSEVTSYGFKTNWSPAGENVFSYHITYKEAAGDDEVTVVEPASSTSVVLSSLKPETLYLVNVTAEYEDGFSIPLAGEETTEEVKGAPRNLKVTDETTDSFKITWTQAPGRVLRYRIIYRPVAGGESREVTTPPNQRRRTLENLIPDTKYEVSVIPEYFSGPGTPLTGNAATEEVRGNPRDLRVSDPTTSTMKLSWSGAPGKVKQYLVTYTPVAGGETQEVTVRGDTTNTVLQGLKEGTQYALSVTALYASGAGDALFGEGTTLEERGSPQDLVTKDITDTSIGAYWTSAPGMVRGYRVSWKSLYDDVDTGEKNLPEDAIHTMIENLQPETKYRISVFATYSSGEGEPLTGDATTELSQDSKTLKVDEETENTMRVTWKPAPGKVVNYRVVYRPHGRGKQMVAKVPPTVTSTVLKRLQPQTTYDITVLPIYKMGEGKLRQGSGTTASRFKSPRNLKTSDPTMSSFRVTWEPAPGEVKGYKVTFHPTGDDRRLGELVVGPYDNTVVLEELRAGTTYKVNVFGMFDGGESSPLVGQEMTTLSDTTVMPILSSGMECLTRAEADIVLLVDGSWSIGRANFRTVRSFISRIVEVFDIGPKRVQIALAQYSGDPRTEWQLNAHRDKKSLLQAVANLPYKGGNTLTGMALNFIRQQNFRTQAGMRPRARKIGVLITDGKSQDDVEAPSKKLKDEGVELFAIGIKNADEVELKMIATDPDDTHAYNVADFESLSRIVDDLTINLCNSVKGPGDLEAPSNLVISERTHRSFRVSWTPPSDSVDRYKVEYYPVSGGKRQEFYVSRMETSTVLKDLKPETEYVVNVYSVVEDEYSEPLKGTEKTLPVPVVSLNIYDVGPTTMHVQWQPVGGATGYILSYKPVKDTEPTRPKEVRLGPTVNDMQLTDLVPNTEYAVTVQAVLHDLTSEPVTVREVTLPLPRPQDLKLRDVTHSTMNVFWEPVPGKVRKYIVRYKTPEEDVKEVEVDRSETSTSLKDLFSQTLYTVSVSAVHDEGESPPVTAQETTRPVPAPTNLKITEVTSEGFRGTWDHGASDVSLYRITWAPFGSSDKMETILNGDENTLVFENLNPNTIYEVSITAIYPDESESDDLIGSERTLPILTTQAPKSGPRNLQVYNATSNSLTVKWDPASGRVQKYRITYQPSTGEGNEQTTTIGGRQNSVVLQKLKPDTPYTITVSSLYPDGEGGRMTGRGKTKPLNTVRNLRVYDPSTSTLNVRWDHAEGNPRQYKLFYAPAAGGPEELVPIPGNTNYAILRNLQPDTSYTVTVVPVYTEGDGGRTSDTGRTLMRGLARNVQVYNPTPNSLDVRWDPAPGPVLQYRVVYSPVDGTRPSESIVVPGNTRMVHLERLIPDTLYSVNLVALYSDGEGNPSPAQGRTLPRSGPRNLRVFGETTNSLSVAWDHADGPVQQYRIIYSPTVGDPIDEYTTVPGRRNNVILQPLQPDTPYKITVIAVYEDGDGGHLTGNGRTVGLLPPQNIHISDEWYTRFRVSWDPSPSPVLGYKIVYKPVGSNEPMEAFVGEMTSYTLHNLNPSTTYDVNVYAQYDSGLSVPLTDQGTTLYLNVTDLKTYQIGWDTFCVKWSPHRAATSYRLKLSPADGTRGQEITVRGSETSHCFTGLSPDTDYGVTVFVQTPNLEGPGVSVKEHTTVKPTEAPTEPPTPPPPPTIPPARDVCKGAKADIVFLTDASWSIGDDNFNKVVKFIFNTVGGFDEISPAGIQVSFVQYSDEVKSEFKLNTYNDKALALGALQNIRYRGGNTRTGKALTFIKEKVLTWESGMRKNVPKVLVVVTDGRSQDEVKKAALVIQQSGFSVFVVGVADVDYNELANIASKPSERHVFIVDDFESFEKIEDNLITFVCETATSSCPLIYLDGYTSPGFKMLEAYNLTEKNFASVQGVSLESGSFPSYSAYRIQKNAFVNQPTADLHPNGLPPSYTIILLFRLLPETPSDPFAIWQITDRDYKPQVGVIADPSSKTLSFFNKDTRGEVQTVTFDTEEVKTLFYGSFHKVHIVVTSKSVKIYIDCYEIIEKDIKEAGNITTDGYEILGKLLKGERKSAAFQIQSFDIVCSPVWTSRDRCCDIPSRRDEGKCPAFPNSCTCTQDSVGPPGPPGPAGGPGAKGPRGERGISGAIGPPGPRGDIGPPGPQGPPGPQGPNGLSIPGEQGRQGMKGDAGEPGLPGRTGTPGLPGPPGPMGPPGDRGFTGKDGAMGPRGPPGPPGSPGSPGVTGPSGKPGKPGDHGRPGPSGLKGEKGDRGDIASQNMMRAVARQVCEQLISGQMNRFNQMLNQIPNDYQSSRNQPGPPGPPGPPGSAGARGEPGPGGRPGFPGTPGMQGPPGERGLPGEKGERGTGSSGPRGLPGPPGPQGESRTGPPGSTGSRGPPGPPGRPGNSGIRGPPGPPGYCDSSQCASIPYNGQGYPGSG
inactive: [14] -0.097 | [15] 0.198 | [4] -0.056 | [6] 0.166 | [7] 0.827 | [11] -0.154 | [8] 0.29 | [12] 0.037 | [13] -0.079 | [9] 0.908 | [10] -0.036

DALRD3 (UniProt Q5D0E6)
Chain of UniProt Q5D0E6 (Q5D0E6 whole entry, looked up): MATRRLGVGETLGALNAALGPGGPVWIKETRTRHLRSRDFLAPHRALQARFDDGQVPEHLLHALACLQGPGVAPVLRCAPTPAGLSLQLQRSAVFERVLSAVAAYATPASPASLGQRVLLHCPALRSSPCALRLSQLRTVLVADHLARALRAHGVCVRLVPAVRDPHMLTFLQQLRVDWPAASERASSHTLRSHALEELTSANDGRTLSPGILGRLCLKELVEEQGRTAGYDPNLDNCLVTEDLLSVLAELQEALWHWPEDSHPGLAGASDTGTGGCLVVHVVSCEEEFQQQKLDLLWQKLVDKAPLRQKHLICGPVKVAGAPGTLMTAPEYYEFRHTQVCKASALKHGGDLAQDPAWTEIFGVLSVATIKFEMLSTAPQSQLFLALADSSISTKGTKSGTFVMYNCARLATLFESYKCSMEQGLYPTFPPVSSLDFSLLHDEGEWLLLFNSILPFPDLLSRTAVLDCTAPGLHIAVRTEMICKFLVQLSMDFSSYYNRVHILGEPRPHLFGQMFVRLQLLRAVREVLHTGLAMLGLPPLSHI
inactive: [7] -0.03 | [11] 0.207 | [8] -0.17 | [13] 0.074 | [10] -0.046
active: [12] -0.895

DDAH1 (UniProt O94760)
inactive: [14] -0.244 | [15] 0.174 | [4] -0.013 | [6] -0.003 | [7] -0.034 | [11] -0.016 | [8] -0.076 | [12] 0.07 | [13] -0.035 | [9] 0.017 | [10] -0.014
